Compounds without any hit were thinned out: in the full panel of roughly 83,000, 20% have a hit.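 Values shown are percent growth following 48 h exposure of cells in 96-well plates to a single concentration of compound; below 10 was considered active.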 A number with no mark means an inactive call. The source made the active and inactive calls.

Test systems include HCT-15 colon; HT29 colon; SNB-75 CNS; SNB-19 CNS; U251 CNS; PC-3 prostate; SK-MEL-5 melanoma; UACC-62 melanoma; LOX IMVI melanoma; SK-MEL-28 melanoma; SK-MEL-2 melanoma; EKVX NSCLC; SN12C renal; UO-31 renal; TK-10 renal; ACHN renal; A498 renal; CCRF-CEM leukemia; MOLT-4 leukemia; SR leukemia.
Common to all, as to test: NCI-60 one-dose screen, 48 h (100 = growth as untreated, 0 = no growth, -100 = all killed)
Holding throughout (conditions): 10 µM unless noted

With `CNC(=O)c1cc(Oc2ccc3c(c2)sc2nc(-c4ccc(NC(C)=O)cc4)cn23)ccn1`, the growth was 53% in the experiment on HCT-15 colon; 34.7% with HT29 colon; -0.726% (active) in the experiment with SNB-75 CNS; 55.2% in the experiment on SNB-19 CNS; 40.7% in the experiment with U251 CNS; 36.6% in the experiment with PC-3 prostate. Besides, the growth in the experiment with SK-MEL-5 melanoma was 31.7%; in the experiment with UACC-62 melanoma it was 46.7%; with LOX IMVI melanoma it was 60.9%; in the experiment with SK-MEL-28 melanoma, 70%; in the experiment on SK-MEL-2 melanoma, 45.2%; in the experiment on EKVX NSCLC it was 54.7%. Further, the growth in the experiment on SN12C renal is 52%; with UO-31 renal, 43.9%; with TK-10 renal, 61.4%; in the experiment on ACHN renal, 52%; with A498 renal, -6.27% (active); with CCRF-CEM leukemia, 78.8%. Further, the growth was 72.7% in the experiment on MOLT-4 leukemia and 25.7% with SR leukemia.

For the molecule `O=c1[nH]c2ccccc2cc1-c1nc2ccc(Cl)cc2[nH]1`, the growth in the experiment with HCT-15 colon was 23.5%; in the experiment on HT29 colon, 53.1%; in the experiment with SNB-75 CNS, 45.1%; in the experiment on SNB-19 CNS it was 75.5%; with U251 CNS, 49.5%; with PC-3 prostate, 26%. For the same molecule, the growth with SK-MEL-5 melanoma is 42.5%; in the experiment with UACC-62 melanoma it was 43%; in the experiment with LOX IMVI melanoma it was 42.4%; in the experiment on SK-MEL-28 melanoma, 72.4%; with SK-MEL-2 melanoma it was 18.7%; in the experiment with EKVX NSCLC, 22.6%. Besides, the growth is 48.4% in the experiment with SN12C renal; 45.7% in the experiment on UO-31 renal; 37.5% in the experiment on TK-10 renal; 27% in the experiment with ACHN renal; 48.3% in the experiment with A498 renal; 13.7% in the experiment on CCRF-CEM leukemia. In addition, the growth with MOLT-4 leukemia was -19.7% (active); with SR leukemia it was 8.43% (active).

Turning to `C=C1C(=O)O[C@H]2[C@H]1CC/C(COC(=O)CCCCCCC(=O)OC/C1=C/CC[C@@]3(C)O[C@H]3[C@H]3OC(=O)C(=C)[C@@H]3CC1)=C\CC[C@@]1(C)O[C@@H]21`, the growth was 0.887% (active) with HCT-15 colon; 3.75% (active) with HT29 colon; 63.1% in the experiment with SNB-75 CNS; 65.9% in the experiment with SNB-19 CNS; 44.1% in the experiment with U251 CNS; 36.1% with PC-3 prostate. The growth in the experiment with SK-MEL-5 melanoma is 36.5%; with UACC-62 melanoma, 42.3%; in the experiment with LOX IMVI melanoma, -10.8% (active); in the experiment on SK-MEL-28 melanoma, 48.8%; in the experiment on SK-MEL-2 melanoma, 84.6%; in the experiment on EKVX NSCLC, 24.6%. For the same molecule, the growth in the experiment on SN12C renal is 6.29% (active); in the experiment on UO-31 renal, -21.8% (active); with TK-10 renal, -5.79% (active); in the experiment on ACHN renal it was -38.6% (active); with A498 renal it was 96.3%; with CCRF-CEM leukemia, 4.54% (active). The growth is 2.4% (active) in the experiment with MOLT-4 leukemia and -2.74% (active) in the experiment with SR leukemia.

As for `Cc1cc2ccccc2c[n+]1CC(=O)c1ccc(-c2ccccc2)cc1`, the growth was 84% in the experiment on HCT-15 colon; 24.8% with HT29 colon; 61.4% in the experiment with SNB-75 CNS; 58.8% in the experiment with SNB-19 CNS; 42.7% with U251 CNS; 29.7% with PC-3 prostate. The growth with SK-MEL-5 melanoma is 21.6%; in the experiment on UACC-62 melanoma, 71.2%; in the experiment with LOX IMVI melanoma, 54%; with SK-MEL-28 melanoma, 84%; with SK-MEL-2 melanoma, 84.3%; in the experiment on EKVX NSCLC, 54.8%. The growth with SN12C renal was 55.4%; in the experiment with UO-31 renal, 61.5%; in the experiment with TK-10 renal, 68.5%; in the experiment on ACHN renal, 79.4%; in the experiment with A498 renal it was 56.5%; in the experiment with CCRF-CEM leukemia it was 53.4%. The growth is 49.3% in the experiment on MOLT-4 leukemia and 54.7% with SR leukemia.

Take `COC(=O)[C@]1(C)CCC[C@]2(C)[C@H]3C[C@H]4C(C(C)C)=C[C@]3(CC[C@H]21)[C@@H]1C(=O)N(CCC#N)C(=O)[C@@H]14`: the growth in the experiment with HCT-15 colon is 83.2%; with HT29 colon it was 70.5%; with SNB-75 CNS, 93%; with SNB-19 CNS, 102%; in the experiment on U251 CNS, 87.8%; with PC-3 prostate it was 31.2%. Also, the growth was 71.6% in the experiment on SK-MEL-5 melanoma; 62.9% in the experiment on UACC-62 melanoma; 98.1% in the experiment with LOX IMVI melanoma; 108% in the experiment on SK-MEL-28 melanoma; 88.6% in the experiment with SK-MEL-2 melanoma; 79.5% in the experiment on EKVX NSCLC. Further, the growth in the experiment with SN12C renal was 90.2%; with UO-31 renal, 76.1%; in the experiment with TK-10 renal, 104%; in the experiment with ACHN renal it was 96.3%; in the experiment with A498 renal it was 105%; in the experiment on CCRF-CEM leukemia, 61.8%. In addition, the growth with MOLT-4 leukemia is 38.2%; in the experiment on SR leukemia, 80.4%.

As for `CC(C)(C)CC(C)(C)Cc1ccc(OCCOCC[N+](C)(C)Cc2ccccc2)cc1`, the growth in the experiment with HCT-15 colon is 97%; in the experiment with HT29 colon it was 9.89% (active); in the experiment with SNB-75 CNS, -9% (active); with SNB-19 CNS, -7.68% (active); in the experiment with U251 CNS, 2.86% (active); in the experiment with PC-3 prostate, 10.1%. Further, the growth was -98.8% (active) in the experiment with SK-MEL-5 melanoma; -36.1% (active) with UACC-62 melanoma; 10.5% with LOX IMVI melanoma; 20.5% with SK-MEL-28 melanoma; 28.4% in the experiment on SK-MEL-2 melanoma; 74.7% in the experiment on EKVX NSCLC. In addition, the growth in the experiment on SN12C renal was 8.79% (active); in the experiment on UO-31 renal, 97.1%; in the experiment on TK-10 renal, 49.4%; with ACHN renal, 97.4%; in the experiment on A498 renal, 63.8%; with CCRF-CEM leukemia, 10%. Moreover, the growth with MOLT-4 leukemia was 7.43% (active); in the experiment with SR leukemia, -27.8% (active).

With `C[C@]12CC[C@@H]3c4ccc(O)cc4CC[C@H]3[C@@H]1C[C@H](O)C2`, the growth in the experiment with HCT-15 colon was 44.4%; in the experiment on HT29 colon, 94.1%; in the experiment with SNB-75 CNS, 84.2%; in the experiment on SNB-19 CNS it was 66.2%; in the experiment on U251 CNS, 63.3%; in the experiment on PC-3 prostate, 80%. Besides, the growth was 64.9% in the experiment with SK-MEL-5 melanoma; 43.6% in the experiment with UACC-62 melanoma; 63.4% with LOX IMVI melanoma; 84.3% with SK-MEL-28 melanoma; 82.4% with SK-MEL-2 melanoma; 44% in the experiment on EKVX NSCLC. For the same molecule, the growth with SN12C renal was 71.6%; in the experiment with UO-31 renal it was 71.4%; in the experiment with TK-10 renal it was 96.4%; in the experiment with ACHN renal, 99.7%; with A498 renal it was 44.6%; in the experiment on CCRF-CEM leukemia, 52.7%. Besides, the growth is 47.5% with MOLT-4 leukemia and 25.4% in the experiment with SR leukemia.

The record behind these values is PubChem BioAssay (NCI).
